# Measurements from PubChem BioAssay (EPA / NIEHS).
# Where “and” joins values, the source holds several entries; their conditions need not be identical. Equal entries are not always repeated. Records with an inconclusive call do not appear. Calls of active or inactive are those of the source. The calls were made as follows, unless noted: active = hit-call score of the fitted dose curve at least 0.9, where 1 is the maximum; inconclusive = response in the unintended direction; inactive = score below 0.9.
# Assays:
# [1] = read-out: Human Leukocyte Antigen - DR isotype (HLADR), HLA-DRA (gene 3122); assay: BSK_3C_HLADR: BioMAP Diversity Plus: 3C Assay for Human Leukocyte Antigen - DR isotype (HLADR) Biomarker Activity (AID 2283019; active = hit-call score of the fitted dose curve at least 0.9, where 1 is the maximum; inactive = score below 0.9;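 as to outcome: ELISA of cell-surface HLA-DR on HUVEC 24 h after dosing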); conditions: primary human endothelial cells (HUVEC); actives raise or lower the signal
# How it was run: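 Endothelial cells from human umbilical vein are treated with test chemical; after 24 h, HLA-DR levels are measured by ELISA. Data are fitted in both directions using DMSO as the baseline.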
# [2] = read-out: Human Leukocyte Antigen - DR isotype (HLADR), HLA-DRA (gene 3122); assay: BSK_BE3C_HLADR: BioMAP Diversity Plus: BE3C Assay for Human Leukocyte Antigen - DR isotype (HLADR) Biomarker Activity (AID 2283032; active = hit-call score of the fitted dose curve at least 0.9, where 1 is the maximum; inactive = score below 0.9); conditions: primary human bronchial epithelial cells; actives raise or lower the signal
# How it was run: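 Signal came from an ELISA for HLA-DR in human bronchial epithelial primary cells harvested 24 h after treatment; gain- and loss-of-signal fitting used DMSO controls as reference.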
# [3] = read-out: Interleukin-8 (IL8), CXCL8 (gene 3576); assay: BSK_CASM3C_IL8: BioMAP Diversity Plus: CASM3C Assay for Interleukin-8 (IL8) Biomarker Activity (AID 2283042; active = hit-call score of the fitted dose curve at least 0.9, where 1 is the maximum; inactive = score below 0.9;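 also: IL-8 protein level quantified by ELISA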); conditions: primary human coronary artery smooth muscle cells; actives raise or lower the signal
# [4] = read-out: Human Leukocyte Antigen - DR isotype (HLADR), HLA-DRA (gene 3122); assay: BSK_CASM3C_HLADR: BioMAP Diversity Plus: CASM3C Assay for Human Leukocyte Antigen - DR isotype (HLADR) Biomarker Activity (AID 2283043; active = hit-call score of the fitted dose curve at least 0.9, where 1 is the maximum; inactive = score below 0.9;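 also: cell-surface HLA-DR protein level quantified by ELISA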); conditions: primary human coronary artery smooth muscle cells; actives raise or lower the signal
# [5] = read-out: Monokine induced gamma interferon (MIG), CXCL9 (gene 4283); assay: BSK_CASM3C_MIG: BioMAP Diversity Plus: CASM3C Assay for Monokine induced gamma interferon (MIG) Biomarker Activity (AID 2283048; active = hit-call score of the fitted dose curve at least 0.9, where 1 is the maximum; inactive = score below 0.9;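 also: MIG protein level measured by ELISA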); conditions: primary human coronary artery smooth muscle cells; actives raise or lower the signal
# [6] = read-out: Intercellular Adhesion Molecule 1 (ICAM1), ICAM1 (gene 3383); assay: BSK_KF3CT_ICAM1: BioMAP Diversity Plus: KF3CT Assay for Intercellular Adhesion Molecule 1 (ICAM1) Biomarker Activity (AID 2283067; active = hit-call score of the fitted dose curve at least 0.9, where 1 is the maximum; inactive = score below 0.9); conditions: primary human keratinocytes with fibroblasts; actives raise or lower the signal
# How it was run: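 Dose the keratinocyte/fibroblast co-culture, wait 24 h, measure ICAM-1 by ELISA, then fit increases or decreases against DMSO. Cytotoxicity is checked in parallel cultures by SRB total-protein staining.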
# [7] = read-out: Interleukin-8 (IL8), CXCL8 (gene 3576); assay: BSK_LPS_IL8: BioMAP Diversity Plus: LPS Assay for Interleukin-8 (IL8) Biomarker Activity (AID 2283078; active = hit-call score of the fitted dose curve at least 0.9, where 1 is the maximum; inactive = score below 0.9); conditions: primary human HUVEC with PBMC; actives raise or lower the signal
# How it was run: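 Endothelial cells and PBMC from human donors are co-cultured, treated with chemicals and LPS, then assayed for IL-8 by ELISA after 24 h. Parallel SRB staining (0.1% SRB after 10% TCA fixation, 560 nm) flags cytotoxicity.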
# [8] = biological target: Aryl hydrocarbon receptor (Homo sapiens) (UniProt P35869); assay: ATG_Ahr_CIS: Attagene CIS-FACTORIAL HepG2 Assay for human Aryl Hydrocarbon Receptor (Ahr) (AID 2282930; active = hit-call score of the fitted dose curve at least 0.9, where 1 is the maximum; inactive = score below 0.9); conditions: HepG2 AhR cis-factorial reporter transcription; actives raise or lower the signal
# How it was run: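 HepG2 cells transiently transfected with cis-element-driven multiplexed reporter units; endogenous AhR activity read as reporter mRNA 24 h after dosing, via RT-PCR, 6-FAM labelling, HpaI digestion and capillary electrophoresis. Bidirectional fit relative to DMSO.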
# [9] = biological target: bovine Estrogen Receptor (ER), ESR1 (gene 407238) (UniProt P49884); assay: NVS_NR_bER: NovaScreen (NVS) Nuclear Receptor Binding Assay for bovine Estrogen Receptor (ER) (AID 2283345);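 also: actives lower the bound radioligand count which means they displace the ER ligand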
# How it was run: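 Bovine uterine membranes; tritiated or iodinated radioligand; competitive displacement; 18 h; scintillation read; DMSO negative control; 25 uM duplicates, then concentration series for actives.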
# [10] = biological target: Estrogen receptor (Homo sapiens) (UniProt P03372); assay: NVS_NR_hER: NovaScreen (NVS) Nuclear Receptor Binding Assay for human Estrogen Receptor (ER) (AID 2283348)
# How it was run: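 Radioligand competitive displacement binding to estrogen receptor from MCF7 extract, cell-free; 18 h after dosing, scintillation read-out. Primary screen in duplicate at 25 uM; actives followed up in concentration series; loss of signal vs DMSO.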
# [11] = biological target: Peroxisome proliferator-activated receptor gamma (Homo sapiens) (UniProt P37231); assay: OT_PPARg_PPARgSRC1_1440: Odyssey Thera (OT) 24-hour Protein-Complementation Assay for Peroxisome Proliferator-activated Receptor Gamma/ SRC-1 Co-activator (AID 2283388);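 also: nuclear to cytoplasmic ratio of reconstituted Venus YFP fluorescence in fixed imaged cells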
# How it was run: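 Transient HEK293T, YFP fragments 1-158/159-239 (mutant IFP1/IFP2) fused to PPARg/SRC-1; 24 h dosing; fix 4% formaldehyde, Draq5; Opera imaging 488/635 nm; N/C ratio, gain vs DMSO.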
# [12] = test system: rat Monoamine Oxidase, MAO-A, Central (MAOAC), gene 29253; assay: NVS_ENZ_rMAOAC: NovaScreen (NVS) Enzymatic Assay for rat Monoamine Oxidase, MAO-A, Central (MAOAC) (AID 2283243);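 also: potency refers to inhibition seen as signal drop below DMSO baseline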
# How it was run: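 Inhibition of rat brain-derived MAO-A was read by scintillation counting after 1.5 h exposure. Compounds screened first at 25 uM in duplicate, then in dose series if active.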
# [13] = CCTE_Harrill_HTTr_Viability_MCF7: CCTE's 6-hour Cell Viability Assessment for the High-Throughput Transcriptomics (HTTr) Platform, in MCF-7 cells cultured in DMEM + 10% fetal bovine serum, Harrill Lab (AID 2284010; active = hit-call score of the fitted dose curve at least 0.9, where 1 is the maximum; inactive = score below 0.9)
# How it was run: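 Viability measured through PI dye exclusion by high-content imaging at 6 h post-dosing.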
# [14] = biological target: human Retinoic Acid Receptor gamma (RARg), RARG (gene 5916) (UniProt P13631); assay: ATG_RARg_TRANS: Attagene TRANS-FACTORIAL HepG2 Assay for human Retinoic Acid Receptor gamma (RARg) (AID 2283009)
# How it was run: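 HepG2, RARg-GAL4 TRANS system, 24 h exposure; reporter mRNA by RT-PCR + CE fluorescence; increase over DMSO.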
# [15] = biological target: human Phosphatase and Tensin Homolog (PTEN), PTEN (gene 5728) (UniProt P60484); assay: NVS_ENZ_hPTEN: NovaScreen (NVS) Enzymatic Assay for human Phosphatase and Tensin Homolog (PTEN) (AID 2283203)
# How it was run: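 Cell-free recombinant human PTEN with fluorescent substrate; product separated by electrophoretic mobility shift and read by fluorescence 1 h after dosing. Primary screen in duplicate at 25 uM, actives followed in concentration series versus DMSO.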
# [16] = biological target: human CYP4F12, CYP4F12 (gene 66002) (UniProt Q9HCS2); assay: NVS_ADME_hCYP4F12: NovaScreen (NVS) CYP450-related Enzyme Activity (ADME) Assay for human CYP4F12 (AID 2283111)
# How it was run: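 Cell-free fluorescence assay of recombinant human CYP4F12 activity on a specific substrate, read 0.5 h after dosing. Primary screen in duplicate at 10 uM, then concentration series for actives; loss of signal fitted against acetonitrile negative control.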
# [17] = biological target: human Fibroblast Growth Factor Receptor 1 (FGFR1), FGFR1 (gene 2260) (UniProt P11362); assay: NVS_ENZ_hFGFR1: NovaScreen (NVS) Enzymatic Assay for human Fibroblast Growth Factor Receptor 1 (FGFR1) (AID 2283159);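 as to AC50: hits lower the signal so potencies describe inhibitors of the kinase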
# How it was run: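 Cell-free recombinant kinase with fluorescent substrate, product separated by electrophoretic mobility shift; read 1 hour after dosing, loss of signal relative to DMSO. Initial screen in duplicate at 25 uM, actives followed in concentration series.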
# [18] = biological target: human Matrix Metalloproteinase-1 (MMP1), MMP1 (gene 4312) (UniProt P03956); assay: NVS_ENZ_hMMP1: NovaScreen (NVS) Enzymatic Assay for human Matrix Metalloproteinase-1 (MMP1) (AID 2283181)
# How it was run: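 Human MMP1 enzyme activity measured by fluorescence 1 h after dosing, cell-free, with a specific substrate. Screened in duplicate at 25 uM; hits (e.g. 30% inhibition) run in concentration-response up to 50 uM; loss of signal versus DMSO.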
# [19] = biological target: rat CYP2D1, Cyp2d1 (gene 266684) (UniProt P10633); assay: NVS_ADME_rCYP2D1: NovaScreen (NVS) CYP450-related Enzyme Activity (ADME) Assay for rat CYP2D1 (AID 2283122)
# How it was run: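 Cell-free fluorescence enzyme-activity assay on extracted rat CYP2D1 protein, read 0.75 h after dosing. Primary screen in duplicate at 10 uM; qualifying chemicals then run in concentration-response to 20 uM max, loss-of-signal versus acetonitrile baseline.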
# [20] = test system: rat Monoamine Oxidase, MAO-A, Peripheral (MAOAP), gene 29253; assay: NVS_ENZ_rMAOAP: NovaScreen (NVS) Enzymatic Assay for rat Monoamine Oxidase, MAO-A, Peripheral (MAOAP) (AID 2283237)
# How it was run: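 Rat liver mitochondrial membranes served as the MAO-A source, with enzyme activity measured by radiometric scintillation counting 1.17 hours after dosing. Loss of signal was fitted against DMSO; primary screen used 25 uM in duplicate, follow-up used concentration series.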
# Chain of human Phosphatase and Tensin Homolog (PTEN), PTEN (gene 5728) (P60484 whole entry, looked up): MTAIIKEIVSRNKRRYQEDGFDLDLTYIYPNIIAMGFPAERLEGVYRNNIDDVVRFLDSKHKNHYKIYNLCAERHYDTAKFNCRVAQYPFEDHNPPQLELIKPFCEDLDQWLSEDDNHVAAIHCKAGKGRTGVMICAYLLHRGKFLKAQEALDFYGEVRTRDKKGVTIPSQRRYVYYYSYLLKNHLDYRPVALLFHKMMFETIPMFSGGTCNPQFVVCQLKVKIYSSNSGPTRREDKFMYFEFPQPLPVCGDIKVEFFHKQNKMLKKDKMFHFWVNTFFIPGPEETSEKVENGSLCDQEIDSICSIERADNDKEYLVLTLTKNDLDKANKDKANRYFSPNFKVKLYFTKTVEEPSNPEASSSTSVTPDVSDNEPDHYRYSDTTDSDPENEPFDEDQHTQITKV
# Chain of Aryl hydrocarbon receptor (Homo sapiens) (P35869 whole entry, looked up): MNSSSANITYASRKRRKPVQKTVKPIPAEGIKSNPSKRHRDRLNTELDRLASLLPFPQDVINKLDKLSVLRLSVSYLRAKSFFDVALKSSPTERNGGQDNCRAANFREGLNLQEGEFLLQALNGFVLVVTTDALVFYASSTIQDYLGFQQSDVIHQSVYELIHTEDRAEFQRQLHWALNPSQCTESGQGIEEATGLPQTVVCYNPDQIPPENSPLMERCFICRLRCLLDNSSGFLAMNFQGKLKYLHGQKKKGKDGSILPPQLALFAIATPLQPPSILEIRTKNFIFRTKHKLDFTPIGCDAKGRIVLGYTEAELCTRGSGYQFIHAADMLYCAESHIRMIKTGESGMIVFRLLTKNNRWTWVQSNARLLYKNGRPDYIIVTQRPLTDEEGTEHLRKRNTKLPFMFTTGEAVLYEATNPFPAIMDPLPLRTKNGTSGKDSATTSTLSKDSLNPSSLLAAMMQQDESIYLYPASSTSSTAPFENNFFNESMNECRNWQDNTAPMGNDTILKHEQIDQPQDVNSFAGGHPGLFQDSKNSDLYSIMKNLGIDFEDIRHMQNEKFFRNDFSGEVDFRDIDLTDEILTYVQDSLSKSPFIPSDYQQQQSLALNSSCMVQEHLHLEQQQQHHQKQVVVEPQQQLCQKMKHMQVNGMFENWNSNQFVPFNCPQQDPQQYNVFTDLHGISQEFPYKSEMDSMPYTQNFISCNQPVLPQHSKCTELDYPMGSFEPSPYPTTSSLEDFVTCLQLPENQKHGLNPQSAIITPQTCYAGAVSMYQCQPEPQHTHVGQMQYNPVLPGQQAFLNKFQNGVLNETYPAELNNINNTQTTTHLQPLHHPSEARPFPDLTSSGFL
# Chain of human Retinoic Acid Receptor gamma (RARg), RARG (gene 5916) (P13631 whole entry, looked up, the tested form may be a part): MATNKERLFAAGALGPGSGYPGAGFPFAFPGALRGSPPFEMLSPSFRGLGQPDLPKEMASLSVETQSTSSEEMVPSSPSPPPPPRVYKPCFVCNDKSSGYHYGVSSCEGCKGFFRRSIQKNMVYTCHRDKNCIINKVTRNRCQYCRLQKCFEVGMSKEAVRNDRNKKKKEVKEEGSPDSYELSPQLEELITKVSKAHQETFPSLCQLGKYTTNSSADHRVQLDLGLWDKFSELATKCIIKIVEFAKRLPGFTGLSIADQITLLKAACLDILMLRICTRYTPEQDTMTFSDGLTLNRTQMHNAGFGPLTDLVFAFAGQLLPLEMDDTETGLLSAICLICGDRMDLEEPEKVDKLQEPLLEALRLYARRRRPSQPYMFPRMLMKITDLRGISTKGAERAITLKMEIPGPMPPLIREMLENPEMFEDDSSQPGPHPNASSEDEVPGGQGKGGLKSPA
# Chain of human Matrix Metalloproteinase-1 (MMP1), MMP1 (gene 4312) (P03956 whole entry, looked up): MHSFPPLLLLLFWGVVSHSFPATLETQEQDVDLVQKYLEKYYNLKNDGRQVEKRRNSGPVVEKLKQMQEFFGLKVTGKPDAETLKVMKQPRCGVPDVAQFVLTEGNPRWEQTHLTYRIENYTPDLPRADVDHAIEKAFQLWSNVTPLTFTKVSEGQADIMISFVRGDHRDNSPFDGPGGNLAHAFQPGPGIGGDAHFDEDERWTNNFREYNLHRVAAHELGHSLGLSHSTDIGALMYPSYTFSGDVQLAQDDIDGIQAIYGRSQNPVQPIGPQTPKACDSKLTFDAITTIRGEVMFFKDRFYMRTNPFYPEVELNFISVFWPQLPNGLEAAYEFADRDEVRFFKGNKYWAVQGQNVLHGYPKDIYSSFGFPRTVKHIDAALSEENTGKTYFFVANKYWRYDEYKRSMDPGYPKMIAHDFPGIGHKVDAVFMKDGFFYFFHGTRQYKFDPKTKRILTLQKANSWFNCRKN
# Chain of human CYP4F12, CYP4F12 (gene 66002) (Q9HCS2 whole entry, looked up): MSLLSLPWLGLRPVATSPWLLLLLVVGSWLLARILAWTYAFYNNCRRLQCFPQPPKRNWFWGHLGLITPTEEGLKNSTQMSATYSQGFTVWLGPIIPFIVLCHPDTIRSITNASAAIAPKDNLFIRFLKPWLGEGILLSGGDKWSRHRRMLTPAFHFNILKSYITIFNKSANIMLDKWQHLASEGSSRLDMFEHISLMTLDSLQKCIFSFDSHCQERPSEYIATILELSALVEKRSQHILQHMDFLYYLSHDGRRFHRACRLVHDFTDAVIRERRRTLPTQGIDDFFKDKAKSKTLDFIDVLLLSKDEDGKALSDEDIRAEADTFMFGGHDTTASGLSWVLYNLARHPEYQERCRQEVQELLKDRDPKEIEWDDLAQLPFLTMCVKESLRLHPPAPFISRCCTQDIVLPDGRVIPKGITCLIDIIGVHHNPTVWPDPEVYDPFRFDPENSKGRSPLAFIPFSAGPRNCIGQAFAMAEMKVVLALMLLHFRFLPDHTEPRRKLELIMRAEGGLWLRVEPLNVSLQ
# Chain of rat CYP2D1, Cyp2d1 (gene 266684) (P10633 whole entry, looked up): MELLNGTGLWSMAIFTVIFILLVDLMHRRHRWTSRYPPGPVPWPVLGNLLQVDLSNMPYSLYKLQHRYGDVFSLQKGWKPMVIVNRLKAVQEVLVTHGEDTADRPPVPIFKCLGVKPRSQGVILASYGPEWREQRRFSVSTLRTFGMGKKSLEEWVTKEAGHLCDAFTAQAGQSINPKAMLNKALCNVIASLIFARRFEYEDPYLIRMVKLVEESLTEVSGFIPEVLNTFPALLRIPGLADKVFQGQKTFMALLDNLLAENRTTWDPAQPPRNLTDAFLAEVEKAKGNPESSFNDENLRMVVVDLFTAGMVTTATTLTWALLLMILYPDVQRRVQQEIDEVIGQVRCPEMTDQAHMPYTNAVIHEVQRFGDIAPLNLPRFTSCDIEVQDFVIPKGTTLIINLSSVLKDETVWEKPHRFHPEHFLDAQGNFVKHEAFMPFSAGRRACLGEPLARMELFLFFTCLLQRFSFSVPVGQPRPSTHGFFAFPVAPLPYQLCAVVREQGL
# Chain of Estrogen receptor (Homo sapiens) (P03372 whole entry, looked up): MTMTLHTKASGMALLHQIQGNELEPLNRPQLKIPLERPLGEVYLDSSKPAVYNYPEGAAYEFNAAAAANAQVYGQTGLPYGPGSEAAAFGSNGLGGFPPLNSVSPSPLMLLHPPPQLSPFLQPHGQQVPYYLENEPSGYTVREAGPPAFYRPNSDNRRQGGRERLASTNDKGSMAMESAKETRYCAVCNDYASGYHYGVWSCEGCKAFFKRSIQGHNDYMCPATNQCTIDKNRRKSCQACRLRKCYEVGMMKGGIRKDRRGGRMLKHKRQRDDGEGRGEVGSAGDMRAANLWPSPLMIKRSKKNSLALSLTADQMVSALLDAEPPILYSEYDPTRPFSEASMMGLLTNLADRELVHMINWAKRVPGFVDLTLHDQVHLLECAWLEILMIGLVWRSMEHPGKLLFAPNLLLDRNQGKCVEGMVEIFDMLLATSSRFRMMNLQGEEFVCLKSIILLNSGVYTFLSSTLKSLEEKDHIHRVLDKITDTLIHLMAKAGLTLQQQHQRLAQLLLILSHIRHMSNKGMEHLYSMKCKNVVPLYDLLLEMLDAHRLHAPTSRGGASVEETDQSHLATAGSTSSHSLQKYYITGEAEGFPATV
# Chain of Peroxisome proliferator-activated receptor gamma (Homo sapiens) (P37231 whole entry, looked up, the tested form may be a part): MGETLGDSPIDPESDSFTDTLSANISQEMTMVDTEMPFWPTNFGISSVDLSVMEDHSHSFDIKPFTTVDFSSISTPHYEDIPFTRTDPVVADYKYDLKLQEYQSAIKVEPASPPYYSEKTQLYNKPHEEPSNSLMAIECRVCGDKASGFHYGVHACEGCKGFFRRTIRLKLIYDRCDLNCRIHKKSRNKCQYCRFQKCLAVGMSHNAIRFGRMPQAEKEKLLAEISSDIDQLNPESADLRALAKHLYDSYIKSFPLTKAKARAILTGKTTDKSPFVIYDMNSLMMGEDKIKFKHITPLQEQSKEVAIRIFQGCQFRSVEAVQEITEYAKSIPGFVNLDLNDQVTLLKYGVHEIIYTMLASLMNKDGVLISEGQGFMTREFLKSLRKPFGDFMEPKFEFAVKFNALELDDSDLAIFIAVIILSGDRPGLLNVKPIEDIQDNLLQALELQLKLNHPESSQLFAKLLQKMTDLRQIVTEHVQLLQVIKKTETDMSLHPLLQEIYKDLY
# Chain of bovine Estrogen Receptor (ER), ESR1 (gene 407238) (P49884 whole entry, looked up): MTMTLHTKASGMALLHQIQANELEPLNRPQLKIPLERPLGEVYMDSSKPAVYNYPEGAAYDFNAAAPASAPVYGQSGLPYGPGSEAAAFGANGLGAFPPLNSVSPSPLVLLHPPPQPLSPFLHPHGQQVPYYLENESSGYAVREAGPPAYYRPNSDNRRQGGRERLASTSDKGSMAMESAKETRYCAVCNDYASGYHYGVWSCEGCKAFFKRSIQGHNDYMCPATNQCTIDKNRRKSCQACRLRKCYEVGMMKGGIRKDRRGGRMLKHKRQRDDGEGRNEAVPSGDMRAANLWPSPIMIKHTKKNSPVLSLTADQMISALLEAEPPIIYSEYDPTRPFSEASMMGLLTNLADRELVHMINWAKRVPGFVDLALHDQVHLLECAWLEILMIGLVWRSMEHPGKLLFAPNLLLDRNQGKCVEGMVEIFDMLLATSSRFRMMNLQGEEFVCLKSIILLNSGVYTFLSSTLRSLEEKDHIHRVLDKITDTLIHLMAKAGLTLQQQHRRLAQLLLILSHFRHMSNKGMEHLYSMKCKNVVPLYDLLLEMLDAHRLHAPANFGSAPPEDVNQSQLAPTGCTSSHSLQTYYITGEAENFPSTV
structure (smiles),measurement,setting,value
c1ccc(Nc2ccc3ccccc3c2)cc1,AC50,[1],31.1 µM (active)
same,AC50,[2],20 µM (active)
same,outcome,[3],inactive
same,outcome,[4],inactive
same,outcome,[5],inactive
same,AC50,[6],36.6 µM (active)
same,outcome,[7],inactive
O=[N+]([O-])C=Cc1ccccc1,AC50,[1],2.15 µM (active)
same,AC50,[2],1.56 µM (active)
same,AC50,[3],20 µM (active)
same,AC50,[4],12.1 µM (active)
same,AC50,[5],27.1 µM (active)
same,AC50,[6],6.1 µM (active)
same,AC50,[7],20 µM (active)
O=C(O)c1cc[c]([Hg][Cl])cc1,outcome,[8],inactive
same,outcome,[9],inactive
same,outcome,[10],inactive
C[N+](C)(C)CC(=O)O,outcome,[8],inactive
CC(C)c1ccc(O)cc1,outcome,[11],inactive
COC(=O)COc1ccc(Cl)cc1Cl,AC50,[12],13.7 µM (active)
COCC(=O)N(c1c(C)cccc1C)N1CCOC1=O,outcome,[1],inactive
same,outcome,[2],inactive
same,outcome,[3],inactive
same,outcome,[4],inactive
same,outcome,[5],inactive
same,outcome,[6],inactive
same,outcome,[7],inactive
Nc1ccc(-c2ccc(N)c(N)c2)cc1N,outcome,[8],inactive
same,outcome,[2],inactive
same,outcome,[3],inactive
same,outcome,[7],inactive
same,AC50,[12],14.1 µM (active)
O=C(O)CCl,outcome,[11],inactive
Nc1ccccc1,outcome,[11],inactive
same,outcome,[13],inactive
CN(C)CCC#N,outcome,[14],inactive
CCCCOP(=O)(O)OCCCC,outcome,[10],inactive
c1ccc2c(c1)CCCC2,outcome,[8],inactive
same,outcome,[11],inactive
ClC1=C(Cl)[C@]2(Cl)[C@@H]3[C@@H](Cl)[C@H](Cl)C[C@@H]3[C@@]1(Cl)C2(Cl)Cl,outcome,[14],inactive
same,outcome,[15],inactive
Cl/C=C\CCl,outcome,[15],inactive
same,outcome,[13],inactive
ClCC(Cl)Cl,outcome,[8],inactive
CC(C)(C)C(=O)CCl,AC50,[1],20 µM (active)
same,AC50,[2],20 µM (active)
same,AC50,[4],4.45 µM (active)
same,AC50,[5],20 µM (active)
same,outcome,[6],inactive
same,outcome,[13],inactive
c1cc(OCC2CO2)ccc1Cc1ccc(OCC2CO2)cc1 (stereo not drawn),outcome,[9],inactive
same,outcome,[10],inactive
same,outcome,[13],inactive
O=C1C(Cl)=C(Cl)C(=O)C(Cl)=C1Cl,outcome,[14],inactive
same,AC50,[1],6.64 µM (active)
same,outcome,[3],inactive
same,AC50,[4],14.4 µM (active)
same,AC50,[5],29.1 µM (active)
same,AC50,[6],20 µM (active)
same,AC50,[7],29 µM (active)
same,outcome,[9],inactive
same,outcome,[10],inactive
same,outcome,[13],inactive
C=C(Cl)CCl,outcome,[14],inactive
COc1cc(OC)c(OC)cc1C=O,outcome,[9],inactive
same,outcome,[10],inactive
CC(=O)c1cc2c(cc1C)C(C)(C)C(C)CC2(C)C (stereo not drawn),outcome,[11],inactive
same,outcome,[13],inactive
C=C(Cl)Cl,outcome,[14],inactive
CSc1ccc(Oc2ccc(S(N)(=O)=O)cc2CN(C)C)cc1C,AC50,[16],8.72 µM (active)
same,outcome,[17],inactive
NC(=O)c1nc(-c2cccc(-c3cc(F)ccc3OCC(F)(F)C(F)(F)F)c2)n[nH]1,outcome,[16],inactive
same,AC50,[18],1.27 µM (active)
CC(C)(c1ccc(O)cc1)c1ccc(O)cc1,AC50,[16],4.07 µM (active)
same,AC50,[19],10 µM (active)
same,outcome,[17],inactive
same,outcome,[15],inactive
same,outcome,[20],inactive
CC1(C)C(=O)N(Br)C(=O)N1Br,AC50,[16],2.18 µM (active)
Cc1nc(-c2ccc3c(c2)CCN(CCC2CCC(NC(=O)/C=C/c4ccc(F)cc4)CC2)CC3)no1 (stereo not drawn),outcome,[16],inactive
same,AC50,[17],5.82 µM (active)
same,outcome,[12],inactive
CCN(CC)CCOc1ccc(C(=C(Cl)c2ccccc2)c2ccccc2)cc1,AC50,[17],27.1 µM (active)
same,outcome,[18],inactive
CCCCCCCCCC(=O)O,AC50,[16],2.83 µM (active)
same,outcome,[17],inactive
O=c1c(-c2ccc(O)cc2)coc2cc(O)cc(O)c12,AC50,[20],3.49 µM (active)
same,AC50,[12],10.6 µM (active) and 12.2 µM (active) and 2.7 µM (active)
CCCCOCCOCCOCc1cc2c(cc1CCC)OCO2,AC50,[19],5.69 µM (active)
N#CSCSc1nc2ccccc2s1,AC50,[19],0.926 µM (active)
same,outcome,[15],inactive
same,AC50,[20],25 µM (active)
same,AC50,[12],45.9 µM (active)
Cc1nn(C)c(Oc2ccccc2)c1C=NOCc1ccc(C(=O)OC(C)(C)C)cc1,outcome,[19],inactive
O=C(O)Cn1c(=O)n(Cc2ccc(Br)cc2F)c(=O)c2ccc(Cl)cc21,outcome,[17],inactive
C=CCCCCCCCCCCCC,outcome,[18],inactive
COCCOCCOC,outcome,[18],inactive
same,AC50,[20],39.7 µM (active)
